Shown are actives, neighbours in structure and some others; about 1.4% of the full set was active somewhere.
PGC1a acetyl inh = modulators of PGC1a acetylation | inhibition, % at 15.6 µM | AID 651687 | hit rate 0.17% among 350,000 | U2OS PGC1a acetylation, AlphaScreen anti-acetyl-lysine; with virally co-expressed GCN5 acetyltransferase;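 active = every replicate shows inhibition of at least 40%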
ERAP1 inh = inhibitors of human ERAP1 aminopeptidase; recombinant ERAP1, Leu-AMC fluorescence, 60 min; AID 652197; Q9NZ08; inhibition, % at 10.7 µM; hit rate 0.15% among 340,000;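 active = mean replicate inhibition of at least 30%, or all replicates individually reaching that 30% level; inactive = mean below 30% and not every replicate reaching it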
MLL AF4-AF9 inh = MLL-AF4/AF9 protein interaction inhibition | AlphaScreen, biotin-AF4 peptide binding to FLAG-AF9 | inhibition, % at 10 µM | hit rate 0.47% among 350,000;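 active = every replicate reaching a set inhibition limit, whatever the replicate mean, cut at about 25% in these data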
Target sequence (P42568 whole entry, looked up): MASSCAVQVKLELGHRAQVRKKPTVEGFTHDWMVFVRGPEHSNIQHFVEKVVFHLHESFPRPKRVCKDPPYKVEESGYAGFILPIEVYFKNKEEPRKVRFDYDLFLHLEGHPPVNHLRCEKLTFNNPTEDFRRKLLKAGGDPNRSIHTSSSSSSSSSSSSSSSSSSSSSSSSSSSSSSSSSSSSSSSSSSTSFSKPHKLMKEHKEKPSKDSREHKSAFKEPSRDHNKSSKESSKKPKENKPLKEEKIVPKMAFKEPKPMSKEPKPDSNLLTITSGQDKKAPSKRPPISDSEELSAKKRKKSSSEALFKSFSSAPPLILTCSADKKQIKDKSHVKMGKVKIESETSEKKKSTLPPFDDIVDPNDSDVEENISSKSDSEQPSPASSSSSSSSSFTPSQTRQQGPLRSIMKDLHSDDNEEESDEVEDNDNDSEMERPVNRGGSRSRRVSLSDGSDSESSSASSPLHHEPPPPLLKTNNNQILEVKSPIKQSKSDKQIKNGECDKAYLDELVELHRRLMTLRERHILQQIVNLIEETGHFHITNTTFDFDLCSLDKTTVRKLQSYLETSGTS
RAD54 inh = RAD54 (human) branch migration inhibition; Q92698; RAD54 Holliday junction branch migration, FAM/BHQ fluorescence; inhibition, % at 10.4 µM; hit rate 0.14% among 360,000; AID 602329;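 active = mean normalized replicate activity at least 40 and at least half of replicates scoring 40 or more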;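 note: inhibitors cause a drop in the FAM fluorescence signal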
GSIS activator = primary screen for activators of insulin secretion dependent on glucose, INS-1E cells, GLuc reporter luminescence. INS-1E GLuc reporter insulin secretion, 2-3 h. activation, % at 16.6 µM. hit rate 0.61% among 370,000. AID 743287;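 active = lowest replicate activation of at least 40%, so every replicate reaches that level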
RAD52 inh = RAD52 (human) annealing inhibition; P43351; recombinant RAD52 DNA annealing, FRET fluorescence; inhibition, % at 18.7 µM; hit rate 0.46% among 360,000;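 active = every replicate showing at least 50% inhibition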
A number is an active result; 0 = inactive; - = no result shown.

SMILES	PGC1a acetyl inh	ERAP1 inh	MLL AF4-AF9 inh	RAD54 inh	GSIS activator	RAD52 inh
O=C(NC1CCC1)[C@@H]1[C@@H](CO)[C@@H]2Cn3c(ccc(-c4ccccc4F)c3=O)[C@@H]2N1Cc1ccncc1	0	0	0	0	0	85
COc1ccc(CNC(=O)COC(=O)c2cc(C)nc3ccccc23)cc1	0	0	0	0	46	0
CCOc1ccc(CCNC(=O)COC(=O)CSc2ccccc2C)cc1OCC	-	0	0	0	57	0
COc1ccc2c3c([nH]c2c1)[C@@H](CO)NCC31CN(C(=O)C2CCCC2)C1	-	0	0	-	0	0
CCOc1cc(/C=C(\CC(=O)O)c2nc3ccccc3s2)ccc1OC	-	0	0	-	51	0
C=CCNc1nc(NCc2ccco2)nc(OCC)n1	0	-	-	0	58.1	-
CCCCC(=O)NC(c1ccc(N(C)C)cc1)c1ccc2cccnc2c1O (stereo not drawn)	0	0	57.4	0	0	0
C[C@H]1CN([C@@H](C)CO)C(=O)c2cc(C#CCN(C)C)cnc2O[C@H]1CN(C)S(=O)(=O)c1cn(C)cn1	-	0	0	0	0	0
O=C(Cc1ccccn1)NCC[C@H]1CC[C@H](NC(=O)Nc2ccc(C(F)(F)F)cc2)[C@H](CO)O1	48.1	0	0	0	0	0
Cc1ccc(S(=O)(=O)SC/C=C/CSS(=O)(=O)c2ccc(C)cc2)cc1	0	0	0	-	0	0
COc1ccc(O)c(/C=N/Nc2nc3ccccc3[nH]2)c1	0	0	0	-	0	0
CCOc1ccc(CCNC(=O)COC(=O)c2nc(Cl)ccc2Cl)cc1OCC	-	0	0	0	44	0
COc1ccc(/C=C/C(=O)Oc2ccc(/C=N/NC(=O)c3ccccc3)cc2)cc1OC	0	-	-	0	129	-
CCOc1ccc(CN2C(=O)c3ccccc3C2=O)cc1C(=O)Nc1nnc(SCC)s1	-	-	-	0	44.5	-
CCS(=O)(=O)Nc1ccc2c(c1)C(=O)N(C)C[C@H](OC)[C@H](C)CN(CC1CCCC1)[C@@H](C)CO2	0	-	-	0	0	-
COCC(=O)N(C)C[C@H]1Oc2cc(C#CCC3CCCC3)ccc2S(=O)(=O)N([C@H](C)CO)C[C@@H]1C	0	0	0	0	0	0
O=C(C1CCC1)N1CC[C@@H]2[C@H](CO)Nc3ccc(C4=CCCCC4)cc3[C@@H]21	-	-	-	-	0	-
COc1ccc2[nH]c3c(c2c1)CNCC3	-	0	0	0	0	0
CC1CCC(C(C)C)C(OCC(O)CNC(C)c2ccccc2)C1 (stereo not drawn)	-	0	0	-	199	0
Cc1cc(-c2ccccc2)n2nc(N)nc2n1	0	0	0	0	49	0
O=C(C[C@@H]1C[C@@H]2c3cc(NC(=O)Nc4ccccc4F)ccc3O[C@@H]2[C@@H](CO)O1)NCc1ccc(Oc2ccccc2)cc1	84	0	0	0	0	0
CCCCCCn1c(=O)n2n(c1=O)C[C@]1(OC(=O)NCC3CCCCC3)CN(S(=O)(=O)c3ccc(C)cc3)C[C@]1(O)C2	0	0	0	0	0	0
O=C(Cn1c(=O)oc2cc(S(=O)(=O)N3CCCC3)ccc21)N1CCCC1	0	0	28	0	0	0
COCC(=O)N1C[C@H](C)[C@H](OC)CN(C)C(=O)c2ccc(NC(=O)Nc3ccccc3)cc2OC[C@H]1C	-	-	-	-	0	-
CSc1nc2nccc(/C=C\c3ccccc3)n2n1	49.5	-	-	0	-	-
SMILES	PGC1a acetyl inh	ERAP1 inh	MLL AF4-AF9 inh	RAD54 inh	GSIS activator	RAD52 inh
CCCCc1c(-c2ccc(F)cc2F)ncn1CCc1ccccc1OC	-	0	0	-	119.6	0
CCN(CC(=O)Nc1ccccc1C(F)(F)F)C(=O)Cn1c(=O)cnc2ccccc21	-	32	0	0	0	0
Cc1noc(C)c1S(=O)(=O)Nc1ccc2c(c1)C(=O)N([C@H](C)CO)C[C@H](C)[C@@H](CN(C)S(=O)(=O)c1ccc(F)cc1)OCCCC[C@H](C)O2	0	0	0	0	0	82.1
COc1cccc(S(=O)(=O)Nc2ccc3c(c2)C(=O)N(C)[C@H]2CC[C@H](CC(=O)Nc4ccc(C(C)C)cc4)O[C@@H]2CO3)c1	0	0	0	0	0	0
COc1ccc(C2=NOC(C(=O)NCc3ccccn3)C2)cc1OC (stereo not drawn)	0	-	-	0	94	-
CC(C)(O)c1[nH]c2ccc(C(F)(F)F)cc2c1C(C)(C)O	-	0	0	0	0	0
CCCCNC(=O)O[C@@H]1C[C@@H]2CCN3C(=O)CCC[C@H]([C@H]1CC)[C@H]23	0	0	94	0	0	0
O=C(O)c1ccc(N=N/C(=N\Nc2ccc(C(=O)O)cc2)c2ccccc2)cc1	0	0	0	0	0	0
CC(=O)Nc1ccc(Nc2ccc3c4c(cc(=O)n3C)-c3ccccc3C(=O)c24)cc1	0	0	0	-	0	0
Cc1ccc(NC2=C/C(=N/S(=O)(=O)c3cccs3)c3ccccc3C2=O)cc1C	0	0	0	0	0	0
O=C(NC1CCCCC1)N[C@H]1CC[C@@H](CCNS(=O)(=O)c2ccccc2)O[C@H]1CO	0	0	0	0	0	0
Cc1c2c(n3c(nc4ccccc43)c1C#N)N(CCCN(C)C)CC2	0	71	0	-	0	0
CC(=O)N(C)C[C@H]1Oc2cc(-c3cccnc3)ccc2S(=O)(=O)N([C@@H](C)CO)C[C@@H]1C	0	0	0	0	0	0
Cc1ccc(OC(=O)COc2ccccc2C)c(-n2nc3ccccc3n2)c1	0	-	-	0	-	-
CSc1nnc2c3cc(C)ccc3n(Cc3ccccc3)c2n1	0	-	-	-	140	-
C[C@H](CO)N1C[C@H](C)[C@H](CN(C)S(C)(=O)=O)Oc2c(NC(=O)Nc3ccc(C(F)(F)F)cc3)cccc2C1=O	0	0	0	0	0	0
COc1ccc(S(=O)(=O)N2CCC(C(=O)NCc3ccccn3)CC2)cc1OC	0	-	-	0	46	-
Cc1ccc(S(=O)(=O)N[C@H]2CC[C@H](CCNC(=O)Cc3ccccn3)O[C@@H]2CO)cc1	0	0	0	0	0	0
C[C@@H]1CCCCO[C@@H](CN(C)S(=O)(=O)c2ccccc2)[C@@H](C)CN([C@@H](C)CO)C(=O)c2cc(NC(=O)Nc3ccc(C(F)(F)F)cc3)ccc2O1	0	0	0	0	0	0
Cc1cc(C)n2c(SCC(=O)Nc3cc(C)on3)nnc2n1	0	-	-	0	-	-
COC(=O)COc1ccc(C)cc1-n1nc2ccccc2n1	0	0	0	0	48	0
CCOc1ccc(CNC(=O)CS(=O)(=O)Cc2nc(-c3ccc(OC)cc3)oc2C)cc1	-	0	48	0	0	0
CCCCn1c(NCc2ccc(N(C)C)cc2)nc2ccccc21	0	-	29	0	0	0
Cc1ccccc1-c1cnc2c(c1)C(=O)N([C@@H](C)CO)C[C@H](C)[C@H](CN(C)Cc1cccnc1)O2	0	0	0	0	0	0

Compound activity (PubChem BioAssay)
